Calls of active or inactive are those of the source.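 The calls were made as follows, unless noted: active = mean inhibition above 46.68%, the untreated control wells mean plus 3 SD; inactive = the rest.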
Assays:
[1] = target: Nuclear receptor coactivator 3 (Homo sapiens) (UniProt Q9Y6Q9); experiment: SRC3 coactivator transcriptional activity inhibitors, confirmation, cell-based, luminescence, quadruplicate (AID 588792;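 active = mean inhibition over 43.08%, the solvent-only control mean plus 3 SD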;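 also: 0% = DMSO treated cells and 100% = gossypol at 36 µM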); conditions: HEK293 GAL4-SRC3 luciferase reporter, at 3.6 µM, hits give high values
[2] = test system: transactivating tegument protein VP16 (Human herpesvirus 1), Gal4-VP16 luciferase reporter; experiment: VP16 transactivation inhibitors, counter-screen for SRC3 inhibitor project, cell-based, luminescence, high throughput (AID 588794; in the data active = inhibition above about 30%); conditions: mammalian cells, VP16-driven luciferase reporter luminescence; at 3.6 µM; hits give high values
[3] = target: Nuclear receptor coactivator 1 (Homo sapiens) (UniProt Q15788); experiment: SRC1 coactivator transcriptional activity inhibitors, confirmation, cell-based, luminescence, quadruplicate (AID 588820); conditions: HEK293 GAL4-SRC1 luciferase reporter, at 3.6 µM, hits give high values;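 also: 0% = DMSO wells and 100% = gossypol 36 µM treated wells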
[4] = VP16 transactivation inhibitors, counter-screen for SRC1 inhibitor project, cell-based, luminescence, high throughput (AID 588824; in the data active = inhibition above about 25%); conditions: cell-based VP16 transactivation luciferase luminescence; at 3.6 µM; hits give high values

Nuclear receptor coactivator 3 (Homo sapiens), sequence (Q9Y6Q9 whole entry, looked up, the tested form may be a part): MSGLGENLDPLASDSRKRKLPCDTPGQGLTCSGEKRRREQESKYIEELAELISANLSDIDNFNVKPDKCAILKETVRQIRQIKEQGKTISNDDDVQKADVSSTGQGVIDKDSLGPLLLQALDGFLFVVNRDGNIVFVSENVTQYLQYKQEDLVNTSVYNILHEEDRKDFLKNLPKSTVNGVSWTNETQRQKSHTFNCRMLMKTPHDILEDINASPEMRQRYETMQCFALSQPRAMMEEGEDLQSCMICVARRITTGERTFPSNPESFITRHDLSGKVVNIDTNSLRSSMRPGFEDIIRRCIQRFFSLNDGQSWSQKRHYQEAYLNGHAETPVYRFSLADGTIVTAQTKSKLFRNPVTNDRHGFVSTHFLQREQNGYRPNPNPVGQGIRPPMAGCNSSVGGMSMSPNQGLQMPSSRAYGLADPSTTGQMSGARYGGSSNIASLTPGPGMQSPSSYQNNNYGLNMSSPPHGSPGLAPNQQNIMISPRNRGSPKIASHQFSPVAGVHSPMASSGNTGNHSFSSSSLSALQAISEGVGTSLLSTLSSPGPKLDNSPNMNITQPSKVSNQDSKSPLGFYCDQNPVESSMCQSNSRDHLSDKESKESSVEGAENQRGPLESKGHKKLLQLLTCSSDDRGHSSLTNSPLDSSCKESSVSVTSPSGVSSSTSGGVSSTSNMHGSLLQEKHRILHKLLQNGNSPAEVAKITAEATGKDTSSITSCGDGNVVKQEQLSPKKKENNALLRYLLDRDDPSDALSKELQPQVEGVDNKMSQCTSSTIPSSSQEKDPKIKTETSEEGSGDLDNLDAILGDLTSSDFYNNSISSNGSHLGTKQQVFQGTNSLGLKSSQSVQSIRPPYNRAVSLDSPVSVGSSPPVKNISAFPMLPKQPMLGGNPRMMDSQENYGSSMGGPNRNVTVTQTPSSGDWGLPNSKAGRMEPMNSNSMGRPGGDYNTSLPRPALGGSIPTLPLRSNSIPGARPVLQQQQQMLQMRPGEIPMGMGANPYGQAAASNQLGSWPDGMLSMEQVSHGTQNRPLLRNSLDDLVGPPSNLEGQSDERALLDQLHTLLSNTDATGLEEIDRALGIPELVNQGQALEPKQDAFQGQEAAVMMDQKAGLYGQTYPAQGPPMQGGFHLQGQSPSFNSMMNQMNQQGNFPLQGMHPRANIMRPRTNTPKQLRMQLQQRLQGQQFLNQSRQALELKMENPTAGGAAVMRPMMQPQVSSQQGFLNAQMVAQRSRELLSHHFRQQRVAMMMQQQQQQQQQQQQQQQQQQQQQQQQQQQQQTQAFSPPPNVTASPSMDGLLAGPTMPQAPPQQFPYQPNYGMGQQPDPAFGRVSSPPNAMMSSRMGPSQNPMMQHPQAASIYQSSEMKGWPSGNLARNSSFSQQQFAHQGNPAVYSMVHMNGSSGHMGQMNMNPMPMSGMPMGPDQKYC
Nuclear receptor coactivator 1 (Homo sapiens), sequence (Q15788 whole entry, looked up, the tested form may be a part): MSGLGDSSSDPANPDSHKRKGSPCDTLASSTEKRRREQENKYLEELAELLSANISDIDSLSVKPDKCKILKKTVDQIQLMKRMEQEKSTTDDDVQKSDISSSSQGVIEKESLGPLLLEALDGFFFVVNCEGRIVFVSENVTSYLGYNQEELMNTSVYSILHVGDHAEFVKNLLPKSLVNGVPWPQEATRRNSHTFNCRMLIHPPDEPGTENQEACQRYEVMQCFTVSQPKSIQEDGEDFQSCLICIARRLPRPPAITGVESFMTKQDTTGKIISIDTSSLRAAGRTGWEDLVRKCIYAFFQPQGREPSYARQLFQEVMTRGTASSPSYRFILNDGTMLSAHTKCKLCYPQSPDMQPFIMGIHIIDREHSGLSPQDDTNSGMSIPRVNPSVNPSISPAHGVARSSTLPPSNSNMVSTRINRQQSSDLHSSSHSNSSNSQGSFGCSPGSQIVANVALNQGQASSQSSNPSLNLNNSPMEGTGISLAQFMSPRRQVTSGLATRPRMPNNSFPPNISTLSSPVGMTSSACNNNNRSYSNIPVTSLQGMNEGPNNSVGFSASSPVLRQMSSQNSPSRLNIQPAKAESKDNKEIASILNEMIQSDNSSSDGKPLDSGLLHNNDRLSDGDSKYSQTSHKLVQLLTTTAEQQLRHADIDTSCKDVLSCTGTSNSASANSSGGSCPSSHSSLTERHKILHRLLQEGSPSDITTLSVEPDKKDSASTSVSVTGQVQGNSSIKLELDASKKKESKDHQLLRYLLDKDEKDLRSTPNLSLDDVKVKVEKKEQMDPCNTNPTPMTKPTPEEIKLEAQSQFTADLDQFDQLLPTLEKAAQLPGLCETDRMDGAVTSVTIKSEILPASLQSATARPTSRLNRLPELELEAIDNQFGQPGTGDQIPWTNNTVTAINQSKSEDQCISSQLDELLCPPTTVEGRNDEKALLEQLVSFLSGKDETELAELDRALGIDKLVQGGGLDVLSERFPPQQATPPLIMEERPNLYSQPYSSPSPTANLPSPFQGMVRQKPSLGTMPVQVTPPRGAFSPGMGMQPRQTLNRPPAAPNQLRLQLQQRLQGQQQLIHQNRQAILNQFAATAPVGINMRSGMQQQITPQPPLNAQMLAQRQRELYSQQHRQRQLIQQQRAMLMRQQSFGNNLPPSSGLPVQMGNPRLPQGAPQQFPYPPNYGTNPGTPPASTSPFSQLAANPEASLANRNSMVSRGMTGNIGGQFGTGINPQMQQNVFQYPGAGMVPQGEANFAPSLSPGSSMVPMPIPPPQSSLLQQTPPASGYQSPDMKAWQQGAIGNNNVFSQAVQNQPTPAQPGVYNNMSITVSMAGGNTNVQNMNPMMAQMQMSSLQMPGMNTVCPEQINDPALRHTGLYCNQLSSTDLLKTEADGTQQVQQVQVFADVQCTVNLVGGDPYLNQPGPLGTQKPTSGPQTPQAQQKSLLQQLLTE

Compound	inhibition [1]	inhibition [2]	inhibition [3]	inhibition [4]
O=C(N/N=C/c1cc(Cl)ccc1O)c1ccc(Br)cc1	55.7% (active)	40.1% (active)	23.3% (inactive)	38.4% (active)
COc1ccc(/C=C2\N=C(C(C)(C)C)OC2=O)c(OC)c1	9.73% (inactive)	19.2% (inactive)	10% (inactive)	3.16% (inactive)
COc1ccc2c(c1OC)C(=O)N1c3ccccc3C(=O)N(c3ccc(F)cc3)C21 (stereo unspecified)	7.69% (inactive)	4.54% (inactive)	-3.13% (inactive)	3.89% (inactive)
Cc1cc(C(=O)NNc2ccc(F)cc2)no1	9% (inactive)	7.33% (inactive)	-4.64% (inactive)	8.26% (inactive)
Cc1ccc(-c2nnn(CC(=O)N(Cc3cccs3)C(C(=O)NC3CCCC3)c3ccncc3)n2)cc1 (stereo unspecified)	58.2% (active)	35.2% (active)	48.4% (active)	34.1% (active)
CCOC(=O)C(=Cc1ccccc1)C(=O)c1ccccc1	21.3% (inactive)	33.6% (active)	10.6% (inactive)	28.7% (active)
O=C(N/N=C/c1ccc(O)cc1O)/C(=C/c1ccccc1)CCO	22.1% (inactive)	20.7% (inactive)	31.7% (inactive)	24% (inactive)
CC1Sc2ccc(Cl)cc2-c2nc(N)ncc21 (stereo unspecified)	43.9% (active)	32.3% (active)	48.2% (active)	39.7% (active)
O=C(/C=C/c1ccc(Cl)cc1)NC(=S)Nc1ccc(NC(=O)c2ccco2)cc1	29.7% (inactive)	63.8% (active)	45.1% (inactive)	65% (active)
